This is an account of results in PubChem BioAssay AID2017 (National Center for Advancing Translational Sciences (NCATS), 2009).

Inconclusive results are not listed. The source made the active and inactive calls. Calls follow the shape of the dose curve; as a rule, active = well fitted curve in the direction sought with a large enough effect; inconclusive = small, poorly fitted or top-dose-only effect, or another doubt; inactive = no such curve, though single readings can be large or run the other way.

For this assay, the system named is 4-diphosphocytidyl-2-C-methyl-D-erythritol kinase IspE (bacterial, species not stated). The assay is described as follows: Confirmatory Assay for Inhibitors of Human Galactokinase (GALK): CDP-Me assay counterscreen. An excerpt:
NIH Molecular Libraries Probe Production Centers Network [MLPCN] NIH Chemical Genomics Center [NCGC] MLPCN Grant: R03 MH085689-01 Assay Submitter (PI): Kent Lai (University of Utah School of Medicine, 50 N Mario Capecchi Drive, Salt Lake City, UT 84132) NCGC Assay Overview The GHMP kinase family is a unique class of important enzymes that plays an essential role in many metabolic processes. It contains more than 170 protein members among which are the galactokinase (GALK) and the CMK enzymes. GALK plays a crucial role in galactose processing and is a potential therapeutic target for Classic Galactosemia (OMIM: 230400). CMK is involved for the non-mevalonate synthesis of isoprenoids precursors and natural products like sterols or ubiquinones which are important to many biological functions. […]
NCGC Assay Protocol Summary: Three uL/well of substrate solution (15 uM ATP, 30 uM CDP-ME, 20 mM HEPES pH8.0, 5 mM MgCl2, 40 mM KCl, 1 mM DTT, 0.01% BSA final concentration) was dispensed into 1536-well, assay plates (Greiner, solid white medium-binding plates) with Aurora Discovery BioRAPTR Flying Reagent Dispenser (FRD; Beckton-Dickenson). […] After 1 min, luminescence was detected with the ViewLux plate reader (Perkin Elmer, Waltham, MA) using a 1 sec exposure time and 2x binning settings.

With `O=C1NC(=S)N(Cc2ccco2)C(=O)/C1=C\c1cccs1`, the call was inactive.
As for `COCCCn1c(N)c(C(=O)NCc2ccco2)c2nc3ccccc3nc21`, the entry is “inactive”.
